Results taken from PubChem BioAssay (NCATS).
Records with an inconclusive call do not appear. Unmarked numbers belong to inactive results. Calls of active or inactive are those of the source. Calls follow the shape of the dose curve; as a rule, active = well fitted inhibition curve with a large enough effect; inconclusive = small, poorly fitted or top-dose-only effect; inactive = flat fitted curve, though single readings scatter.

Each molecule was assayed against Calcium and integrin-binding protein 1 (Homo sapiens) (UniProt Q99828) (assay: Primary qHTS for Identification of Calcium Integrin Binding Protein 1 (CIB1) Competitor (AID 1508620; also: top concentration of the series differs between compounds)). Details: CIB1-GST / FITC-alphaIIb peptide fluorescence polarization; series mostly up to 114 µM; activity change, negative = inhibition: at the top concentration.
Chain of Calcium and integrin-binding protein 1 (Homo sapiens) (Q99828 whole entry, looked up): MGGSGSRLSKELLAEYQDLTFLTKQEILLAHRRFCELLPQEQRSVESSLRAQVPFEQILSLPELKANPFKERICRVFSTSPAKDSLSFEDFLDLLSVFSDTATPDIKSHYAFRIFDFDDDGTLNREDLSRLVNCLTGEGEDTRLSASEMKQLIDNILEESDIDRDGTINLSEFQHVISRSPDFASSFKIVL
Outline: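 Fluorescence polarization competition: GST-tagged CIB1 (1 uM final) preincubated with compound 15 min at room temperature, then FITC-labelled alphaIIb peptide (100 nM final) added. After 15 min at room temperature, polarization read at Ex 480/Em 540.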
% is scaled to controls: 0 for no effect and ±100 for the full control effect.

| SMILES | activity change, negative = inhibition | Potency |
| --- | --- | --- |
| CS(=O)(=O)c1ccccc1-c1csc(N2CCC(C(N)=O)CC2)n1 | 1.27% | – |
| Cc1ccc(-c2ccnc(N3CCC(C(N)=O)CC3)n2)cc1 | -1.39% | – |
| O=C1OC(c2ccccc2)(c2ccccc2)N2CCN(C(=O)NCc3ccc(F)cc3)CC12 (stereo not given) | 4.41% | – |
| Nc1ccccc1OCCn1c(CCNC(=O)C2CCCCC2)nc2ccccc21 | -2.75% | – |
| Cc1cc(NS(=O)(=O)c2ccc(C(=O)NCc3ccc(Cl)c(Cl)c3)cc2)no1 | -17.7% | – |
| COc1ccc2oc(NC3=NC(c4[nH]ncc4Cl)C4=C(CCCC4=O)N3)nc2c1 (stereo not given) | 1.18% | – |
| Cc1cccc(C2N=C(Nc3nc4ccccc4o3)NC3=C2C(=O)CCC3)c1 (stereo not given) | -3.54% | – |
| CCOC(=O)c1ccoc1-c1ccc2ncnc(NCc3ncc[nH]3)c2c1 | -1.65% | – |
| Cc1cccc(NC(=O)c2cnn3c(C)cc(C)nc23)c1 | 2.65% | – |
| COc1ccc(N2C(=O)c3ccccc3S2(=O)=O)cc1 | 0.496% | – |
| Cn1cncc1CNc1ncnc2ccc(-c3ccc4c(c3)OCO4)cc12 | -12.2% | – |
| O=S(=O)(c1ccc(F)cc1)N1CCN(S(=O)(=O)c2ccc3c(c2)OCCO3)CC1 | 4.69% | – |
| Cc1ccc(NS(=O)(=O)c2ccc3c(c2)CCC(=O)N3)cc1C | 3.69% | – |
| Fc1cc(Nc2nc(-c3ccncc3)nc3ccccc23)ccc1-c1cn[nH]c1 | 3.07% | – |
| Cc1ccc(NC(=O)CN2C(=O)N/C(=C\c3cccn3-c3ccc(C(=O)O)cc3)C2=O)cc1 | – | inactive |
| N#Cc1c(-c2ccc(Cl)cc2)no[n+]1[O-] | -2.28% | – |
| O=C1NC(=O)/C(=C/c2ccco2)N1 | -2.71% | – |
| COc1ccc(OC)c(-c2nnc3n2N=C(c2ccc(OC)c(OCC4CC4)c2)CS3)c1 | -6.74% | – |
| CCC(=O)C1CCCN(C(=O)CC(c2ccc3c(c2)OCO3)c2c(O)cc(OC)cc2OC)C1 (stereo not given) | -4.91% [at 228 µM] | – |
| COc1ccc(C2Nc3ccccc3C(=O)N2Cc2ccc(C(F)(F)F)cc2)cc1COc1ccc(NC(C)=O)cc1 (stereo not given) | 1.78% | – |

| SMILES | activity change, negative = inhibition | Potency |
| --- | --- | --- |
| CC(C)c1ccccc1-c1ncc(F)c(NCC2CCN(c3cccnc3)CC2)n1 | -2.72% | – |
| NC1CCN(c2nc(-c3ccc(Br)cc3)cs2)CC1 | -7.35% | – |
| Cc1c(P(=S)(c2ccccc2)c2ccccc2)c2ccccc2n1Cc1ccccc1 | 0.589% | – |
| Cc1cccc(-c2ccc3ncnc(N(C)Cc4ccco4)c3c2)c1 | 2.67% | – |
| COc1ccc(-c2nnc3n2N=C(c2ccccc2OC)CS3)cc1OC | -5.83% | – |
| O=S(=O)(Nc1ccc(-c2ccccc2)cc1)c1ccc(NCc2ccc(Br)cc2O)cc1 | -0.328% | – |
| O=C(CNC(=O)c1ccc(-c2ccccc2)cc1)OC(C(=O)Nc1cc(C(F)(F)F)ccc1Cl)c1ccccc1 (stereo not given) | -0.854% | – |
| Cc1ccc(OCCn2c(CCNC(=O)c3cccc(Cl)c3)nc3ccccc32)cc1 | 1.18% | – |
| NC(=O)c1cccc(-c2noc(-c3ccccc3F)n2)c1 | -0.173% | – |
| COc1ccccc1NC(=O)C1=C(C)NC(Nc2nc3ccccc3o2)=NC1c1ccccc1Br (stereo not given) | 5.63% | – |
| Cc1ccc(-c2csc(N3CCC(C(N)=O)CC3)n2)cc1 | 4.82% | – |
| O=S1(=O)N=C(Oc2ccc(C(F)(F)F)cc2)c2ccccc21 | 0.595% | – |
| CC(C)c1cccc(-n2cnc3cc(C(=O)N4CCCCC4)ccc32)c1 | -2.36% | – |
| CC(=O)c1ccc(N2CCN(S(=O)(=O)c3ccc4c(c3)CCC(=O)N4)CC2)cc1 | 15% | – |
| N#Cc1ccc(-c2ccc(C3Nc4ccccc4C(=O)N3O)o2)cc1 (stereo not given) | -7.59% | – |
| Cc1ccc(C(=O)NC2CCN(C#N)CC2)cc1 | 0.218% | – |
| O=C1c2ccccc2C(=O)N1C1CCCCC1 | -0.478% | – |
| Cc1cc(C)nc(NC(=S)N2CCN(c3ncccn3)CC2)c1 | -0.681% | – |
| Cc1nnc(CN(C)c2ncnc3ccc(-c4ccc5c(c4)OCO5)cc23)o1 | -6.68% | – |
| CN1CCN(c2cc(-c3nc(Nc4ccc(F)c(F)c4)c4ccccc4n3)ccn2)CC1 | 0.877% | – |
